Laboratory results published in PubChem BioAssay (NCI).
Compounds without any hit were thinned out: in the full panel of roughly 83,000, 20% have a hit.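 Assay: single dose, 48 h. Readout: percent growth (0 = no net growth; negative = cell death). Active: <10.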 The source made the active and inactive calls.

Tests used:
Assay in all cases: NCI-60 one-dose screen, 48 h (100 = growth as untreated, 0 = no growth, -100 = all killed)
Conditions in all cases: 10 µM
[1] = test system: HCT-15 colon
[2] = test system: HT29 colon
[3] = test system: SNB-75 CNS
[4] = test system: SNB-19 CNS
[5] = test system: U251 CNS
[6] = test system: PC-3 prostate
[7] = test system: SK-MEL-5 melanoma
[8] = test system: UACC-62 melanoma
[9] = test system: LOX IMVI melanoma
[10] = test system: SK-MEL-28 melanoma

Measured: growth

[O-]c1c[n+](-c2ccc(Cl)cc2)no1
inactive: [1] 99.4% | [2] 118% | [3] 90.4% | [4] 95.9% | [5] 102% | [6] 91.4% | [7] 95.6% | [8] 91.5% | [9] 98% | [10] 109%

C[N+]1(CC2CO2)CCCCCC1 (stereo not given)
inactive: [1] 94.9% | [2] 112% | [3] 92.9% | [4] 104% | [5] 107% | [6] 102% | [7] 98.1% | [8] 102% | [9] 105% | [10] 104%

CCCCC(=O)N(c1ccc(Nc2c3ccccc3nc3cc([N+](=O)[O-])ccc23)cc1)S(C)(=O)=O
inactive: [1] 76.3% | [2] 79% | [3] 66.1% | [4] 69.5% | [5] 64.2% | [6] 52% | [7] 69% | [8] 75.8% | [9] 52.5% | [10] 105%

COCCNCC(O)Cn1c2ccc(Cl)cc2c2cc(Cl)ccc21 (stereo not given)
active: [1] -54.1% | [2] -15.5% | [5] -5.49% | [6] 8.25% | [7] -96.1% | [8] -73.3% | [9] -31.4% | [10] -26.3%
inactive: [3] 40.7% | [4] 24%

CCCCCCCCCCCCCC[n+]1ccc(C)cc1
active: [2] -9.48% | [3] -23.9% | [4] -50.2% | [5] -78.5% | [6] -37% | [7] -96.3% | [8] -71.5% | [9] -94.4% | [10] -20.4%
inactive: [1] 47%

CC(=O)N(O)c1ccc(/C=C/c2ccccc2)cc1
inactive: [1] 62.7% | [2] 47% | [3] 16% | [4] 32.3% | [5] 14.1% | [6] 36.1% | [7] 73.7% | [8] 32.2% | [9] 25.9% | [10] 75.4%

CCCCCC(=O)N1c2ccccc2NC2=C(C(=O)CC(c3ccc(OC)c(OC)c3)C2)C1c1ccc(C(F)(F)F)cc1 (stereo not given)
inactive: [1] 60.6% | [2] 88% | [3] 82.7% | [4] 58.1% | [5] 49.5% | [6] 16.4% | [7] 18.8% | [8] 53.9% | [9] 60.8% | [10] 86.7%
